Source: PubChem BioAssay (NCATS)
Results filed as inconclusive are left out. A call without a number means that no potency is given here. Calls of active or inactive are those of the source. Calls come from the whole dose curve; as a rule, active = well fitted curve in the direction sought with a large enough effect; inconclusive = small, poorly fitted or top-dose-only effect, or another doubt; inactive = no such curve, though single readings can be large; an effect the other way counts as inactive or inconclusive.

Assays:
[1] = target: Aldehyde dehydrogenase, mitochondrial (Homo sapiens) (UniProt P05091); assay: qHTS for Inhibitors of the Aldehyde Dehydrogenase Family (ALDH2) Primary screen (AID 2061308); note: nearly all actives have a fitted effect of over 55% in size
[2] = target: Retinaldehyde dehydrogenase 3 (Homo sapiens) (UniProt P47895); assay: qHTS for Inhibitors of the Aldehyde Dehydrogenase Family (ALDH1A3) Primary screen (AID 2061315)

Row | SMILES | Potency [1] | Potency [2]
1 | O=C(Cc1nnc(-c2cc3ccccc3[nH]2)o1)Nc1cc(C(F)(F)F)ccc1Cl | inactive | inactive
2 | CC(=O)O[C@@H]1CC2C(C)(C)C(=O)C=C[C@]2(C)C2CC[C@@]3(C)[C@H](c4ccoc4)OC(=O)[C@H]4O[C@]43[C@@]21C (stereo not given in full) | inactive | inactive
3 | COc1ccc(C2Nc3ccccc3C(=O)N2Cc2ccccc2)cc1COc1c(C)cc(NC(C)=O)cc1C (stereo not given) | inactive | inactive
4 | N/C(=N\c1nnc(-c2ccncc2)s1)Nc1ccc(Cl)c(Cl)c1 | inactive | inactive
5 | COc1ccnc(NC(=S)N2CCN(c3ccc4ccccc4n3)CC2)c1 | inactive | inactive
6 | CC(Oc1ccc2[nH]nc(/C=C/c3cnn(CCO)c3)c2c1)c1c(Cl)cncc1Cl (stereo not given) | inactive | inactive
7 | Cc1cc(C)nc(NC(=S)N2CCN(c3cnccn3)CC2)c1 | inactive | inactive
8 | CC(C)COc1ccc(-c2csc(N3CCC(C(N)=O)CC3)n2)cc1 | inactive | inactive
9 | Cc1ccc(S(=O)(=O)Nc2cnccc2C(=O)Nc2nc(-c3ccccc3F)cs2)cc1 | inactive | inactive
10 | CN1C(=O)CCc2cc(S(=O)(=O)Nc3ccc(Cl)c(Cl)c3)ccc21 | inactive | inactive
11 | Cc1ccc(OCCn2c(CCNC(=O)C3CC3)nc3ccccc32)cc1 | inactive | inactive
12 | CN1C(=O)NC(c2ccccc2Cl)C2=C1CCCC2=O (stereo not given) | inactive | inactive
13 | Cc1ccc(N2CCC(CNc3nc(-c4ccccc4C(C)C)ncc3F)CC2)cn1 | inactive | inactive
14 | COc1cc(Nc2nc(-c3ccncc3)nc3ccccc23)ccc1Cl | inactive | inactive
15 | CC1=CC2/C=C(\C)CCC(O)C(=O)C(O)CC(=O)C23C(=O)NC(CC(C)C)C3C1C (stereo not given) | inactive | inactive
16 | O=C(O)c1ccc2c(c1)C(=O)N([C@H](Cc1ccc(Cl)cc1)C(=O)O)C2=O | inactive | inactive
17 | Nc1cccc(S(=O)(=O)Nc2cnccc2C(=O)Nc2nc(-c3ccccc3)cs2)c1 | inactive | inactive
18 | Cc1noc(CN(C)c2ncnc3ccc(-c4ccc5c(c4)OCO5)cc23)n1 | inactive | inactive
19 | Cc1ccc(CCCn2c(CCNC(=O)C3CCCCC3)nc3ccccc32)cc1 | inactive | inactive
20 | O=C(Cc1ccc(Cl)c(Cl)c1)Nc1ccc([S+](=O)([O-])Nc2ccccn2)cc1 | inactive | inactive
21 | Cc1ccc(S(=O)(=O)Nc2ccc(C)cc2C(=O)Nc2nc(-c3ccccc3)cs2)cc1 | inactive | inactive
22 | Cc1ccc(S(=O)(=O)Nc2ccccc2C(=O)Nc2ncc(-c3ccccc3)s2)cc1 | inactive | inactive
23 | CCOc1cc(CCNC(=O)c2cc3sccc3n2Cc2ccccc2)cc(F)c1OCC | inactive | inactive
24 | O=C(NC1CCCc2c1cnn2-c1ccc(F)cc1F)c1ccn[nH]1 (stereo not given) | inactive | inactive
25 | CCC1=CC2CN(C1)Cc1c([nH]c3ccccc13)[C@@](C(=O)OC)(c1cc3c(cc1OC)N(C)[C@H]1[C@@](O)(C(=O)OC)[C@H](OC(C)=O)[C@]4(CC)C=CCN5CC[C@]31[C@@H]54)C2 (stereo not given in full) | inactive | inactive
